Experimental data as given in PubChem BioAssay AID1159580 (chemical genetic matrix, 2015).
About 2,000 (36%) of roughly 5,500 compounds were called active. Roughly 18% stayed inconclusive and do not appear here. Cut-off read from the data, not from the text of the source: active = normalized growth mostly below about 0.91 (no sharp cut-off); inconclusive = no clear call, values can overlap the other calls; inactive = mostly above about 0.92. The list shows a part of the results.

Test: chemical genetic growth profiling, strain panel (AID 1159580);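 note: tested at 20 µM; growth read once vehicle control cultures reached saturation at 30 °C; 1 = growth at the plate median or of vehicle wells; lower values mean less growth of the strain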
Conditions: growth OD

Measured: normalized growth

O=c1cc(-c2ccccc2)oc2c(O)c(O)ccc12
inactive: S. cerevisiae deletion strains, locus YJR066W, strain TOR1, active compounds read low 0.985 | S. cerevisiae deletion strains, locus YJR075W, strain HOC1, active compounds read low 1.01 | S. cerevisiae deletion strains, locus YKL009W, strain mrt4, active compounds read low 0.96 | S. cerevisiae deletion strains, locus YKL068W, active compounds read low 0.976 | S. cerevisiae deletion strains, locus YKL085W, strain MDH1 (second series), active compounds read low 0.986 | S. cerevisiae deletion strains, locus YKL085W, strain MDH1, active compounds read low 0.986 | S. cerevisiae deletion strains, locus YKL160W, strain elf1, active compounds read low 0.986 | S. cerevisiae deletion strains, locus YKR026C, strain gcn3, active compounds read low 0.993 | S. cerevisiae deletion strains, locus YKR091W, strain srl3, active compounds read low 0.995 | S. cerevisiae deletion strains, locus YLL001W, strain dnm1, active compounds read low 0.984 | S. cerevisiae deletion strains, locus YLL026W, active compounds read low 1 | S. cerevisiae deletion strains, locus YLL041C, strain sdh2, active compounds read low 0.987 | S. cerevisiae deletion strains, locus YLR027C, strain aat2, active compounds read low 0.999 | S. cerevisiae deletion strains, locus YLR058C, strain SHM2, active compounds read low 0.938 | S. cerevisiae deletion strains, locus YLR102C, strain apc9, active compounds read low 0.99 | S. cerevisiae deletion strains, locus YLR113W, strain HOG1, active compounds read low 1.01 | S. cerevisiae deletion strains, locus YLR221C, strain rsa3, active compounds read low 0.994 | S. cerevisiae deletion strains, locus YLR258W, strain gsy2, active compounds read low 0.987 | S. cerevisiae deletion strains, locus YLR320W, strain mms22, active compounds read low 1.01 | S. cerevisiae deletion strains, locus YLR330W, strain CHS5, active compounds read low 0.985 | S. cerevisiae deletion strains, locus YLR342W, strain FKS1, active compounds read low 0.987 | S. cerevisiae deletion strains, locus YLR357W, strain rsc2, active compounds read low 0.914 | S. cerevisiae deletion strains, locus YLR370C, strain arc18, active compounds read low 0.99 | S. cerevisiae deletion strains, locus YLR384C, strain iki3, active compounds read low 0.989 | S. cerevisiae deletion strains, locus YML016C, strain PPZ1, active compounds read low 0.952 | S. cerevisiae deletion strains, locus YML032C, strain rad52, active compounds read low 1.01 | S. cerevisiae deletion strains, locus YML120C, strain ndi1, active compounds read low 0.973 | S. cerevisiae deletion strains, locus YML124C, strain tub3, active compounds read low 0.999 | S. cerevisiae deletion strains, locus YMR058W, strain fet3, active compounds read low 0.966 | S. cerevisiae deletion strains, locus YMR078C, strain ctf18, active compounds read low 0.961 | S. cerevisiae deletion strains, locus YMR125W, strain sto1, active compounds read low 0.984 | S. cerevisiae deletion strains, locus YMR129W, active compounds read low 0.989 | S. cerevisiae deletion strains, locus YMR205C, strain PFK2, active compounds read low 1 | S. cerevisiae deletion strains, locus YMR223W, strain ubp8, active compounds read low 0.953 | S. cerevisiae deletion strains, locus YMR231W, strain pep5, active compounds read low 0.968 | S. cerevisiae deletion strains, locus YMR307W, strain GAS1, active compounds read low 0.709 | S. cerevisiae deletion strains, locus YNL067W, strain RPL9B, active compounds read low 0.955 | S. cerevisiae deletion strains, locus YNL071W, strain lat1, active compounds read low 0.985 | S. cerevisiae deletion strains, locus YNL153C, strain GIM3, active compounds read low 0.988 | S. cerevisiae deletion strains, locus YNL183C, strain NPR1, active compounds read low 1.01 | S. cerevisiae deletion strains, locus YNL209W, strain ssb2, active compounds read low 0.979 | S. cerevisiae deletion strains, locus YNL233W, strain BNI4, active compounds read low 0.922 | S. cerevisiae deletion strains, locus YNL248C, strain rpa49, active compounds read low 0.982 | S. cerevisiae deletion strains, locus YNL250W, strain rad50, active compounds read low 0.966 | S. cerevisiae deletion strains, locus YNL271C, strain bni1, active compounds read low 0.972 | S. cerevisiae deletion strains, locus YNL298W, strain CLA4, active compounds read low 0.972 | S. cerevisiae deletion strains, locus YNL307C, strain MCK1, active compounds read low 0.982 | S. cerevisiae deletion strains, locus YNL322C, strain KRE1 (second series), active compounds read low 0.993 | S. cerevisiae deletion strains, locus YNR049C, strain mso1, active compounds read low 0.993 | S. cerevisiae deletion strains, locus YNR052C, strain pop2, active compounds read low 0.916 | S. cerevisiae deletion strains, locus YOL006C, strain TOP1, active compounds read low 0.545 | S. cerevisiae deletion strains, locus YOL012C, strain htz1 0.521 | S. cerevisiae deletion strains, locus YOL147C, strain pex11, active compounds read low 0.977 | S. cerevisiae deletion strains, locus YOR001W, strain rrp6, active compounds read low 0.972 | S. cerevisiae deletion strains, locus YOR061W, strain CKA2, active compounds read low 0.921 | S. cerevisiae deletion strains, locus YOR069W, strain VPS5, active compounds read low 0.971 | S. cerevisiae deletion strains, locus YOR070C, strain gyp1, active compounds read low 0.982 | S. cerevisiae deletion strains, locus YOR080W, strain dia2, active compounds read low 0.996 | S. cerevisiae deletion strains, locus YOR083W, strain WHI5, active compounds read low 0.968 | S. cerevisiae deletion strains, locus YOR136W, strain idh2, active compounds read low 0.962 | S. cerevisiae deletion strains, locus YOR144C, strain elg1, active compounds read low 0.986 | S. cerevisiae deletion strains, locus YOR184W, strain ser1, active compounds read low 0.927 | S. cerevisiae deletion strains, locus YOR231W, strain MKK1, active compounds read low 1.06 | S. cerevisiae deletion strains, locus YOR265W, strain rbl2, active compounds read low 0.983 | S. cerevisiae deletion strains, locus YOR270C, strain vph1, active compounds read low 0.936 | S. cerevisiae deletion strains, locus YOR290C, strain snf2, active compounds read low 0.987 | S. cerevisiae deletion strains, locus YOR316C, strain cot1, active compounds read low 0.987 | S. cerevisiae deletion strains, locus YPL051W, strain arl3, active compounds read low 0.983 | S. cerevisiae deletion strains, locus YPL078C, strain atp4, active compounds read low 0.989 | S. cerevisiae deletion strains, locus YPL106C, strain sse1, active compounds read low 0.88 | S. cerevisiae deletion strains, locus YPL240C, strain hsp82, active compounds read low 0.975 | S. cerevisiae deletion strains, locus YPL241C, strain CIN2, active compounds read low 0.987 | S. cerevisiae deletion strains, locus YPL256C, strain CLN2, active compounds read low 1.06 | S. cerevisiae deletion strains, locus YPR119W, strain clb2, active compounds read low 0.991 | S. cerevisiae deletion strains, locus YPR141C, strain kar3, active compounds read low 0.974 | S. cerevisiae deletion strains, locus YPR163C, strain tif3, active compounds read low 0.987 | S. cerevisiae deletion strains, locus YPR167C, strain met16, active compounds read low 0.993 | S. cerevisiae deletion strains, strain wtn01, active compounds read low 0.903
active: S. cerevisiae deletion strains, locus YKR001C, strain vps1, active compounds read low 0.89 | S. cerevisiae deletion strains, locus YLR039C, strain RIC1, active compounds read low 0.499 | S. cerevisiae deletion strains, locus YLR262C, strain YPT6 (second series), active compounds read low 0.661 | S. cerevisiae deletion strains, locus YLR262C, strain YPT6, active compounds read low 0.593 | S. cerevisiae deletion strains, locus YLR268W, strain sec22, active compounds read low 0.768 | S. cerevisiae deletion strains, locus YLR342W, strain FKS1 (second series), active compounds read low 0.764 | S. cerevisiae deletion strains, locus YLR371W, strain rom2, active compounds read low 0.848 | S. cerevisiae deletion strains, locus YLR418C, strain cdc73, active compounds read low 0.789 | S. cerevisiae deletion strains, locus YOR106W, strain vam3, active compounds read low 0.853 | S. cerevisiae strains, strain wild type, active compounds read low 0.834
